Measured values: PubChem BioAssay (Tox21)
Records with an inconclusive call do not appear. Where a call stands in place of a potency, no number is given. Unmarked numbers belong to inactive results. Calls of active or inactive are those of the source. Calls come from the whole dose curve; as a rule, active = well fitted activation curve with a large enough effect in the repeat runs; inconclusive = weak or mixed curves; inactive = no such curve, though single readings can be large or run the other way.

Molecular target: Aryl hydrocarbon receptor (Homo sapiens) (UniProt P35869)
Sequence (P35869 whole entry, looked up): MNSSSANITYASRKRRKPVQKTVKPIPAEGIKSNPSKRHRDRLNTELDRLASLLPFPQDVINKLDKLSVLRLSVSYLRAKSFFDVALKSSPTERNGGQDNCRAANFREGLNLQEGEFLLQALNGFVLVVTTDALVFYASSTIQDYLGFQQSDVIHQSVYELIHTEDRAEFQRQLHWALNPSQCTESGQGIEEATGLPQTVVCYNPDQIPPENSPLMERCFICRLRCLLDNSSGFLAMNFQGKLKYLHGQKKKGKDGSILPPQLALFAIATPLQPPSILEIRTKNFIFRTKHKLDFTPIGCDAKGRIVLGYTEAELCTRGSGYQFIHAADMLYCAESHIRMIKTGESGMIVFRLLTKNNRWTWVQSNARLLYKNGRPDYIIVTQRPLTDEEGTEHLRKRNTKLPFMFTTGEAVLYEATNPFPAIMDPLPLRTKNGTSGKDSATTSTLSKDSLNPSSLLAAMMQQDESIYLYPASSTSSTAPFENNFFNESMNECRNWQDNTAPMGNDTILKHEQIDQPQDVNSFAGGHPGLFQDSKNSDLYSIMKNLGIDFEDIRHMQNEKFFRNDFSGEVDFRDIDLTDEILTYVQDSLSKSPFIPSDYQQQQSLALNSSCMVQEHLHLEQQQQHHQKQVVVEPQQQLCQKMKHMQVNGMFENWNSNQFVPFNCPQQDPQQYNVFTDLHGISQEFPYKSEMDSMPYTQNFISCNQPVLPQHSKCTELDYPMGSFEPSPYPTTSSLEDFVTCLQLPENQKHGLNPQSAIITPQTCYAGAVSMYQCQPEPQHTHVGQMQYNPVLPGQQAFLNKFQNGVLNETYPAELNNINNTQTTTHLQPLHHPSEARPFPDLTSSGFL
Experiment: qHTS assay to identify small molecule that activate the aryl hydrocarbon receptor (AhR) signaling pathway (AID 743085); note: nearly all actives have a fitted effect of over 15% in size;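 for activation: HG2L7.5c1 human HepG2 liver cells with stably integrated DRE-driven firefly reporter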
Details: HepG2 AhR-luc (HG2L7.5c1), luciferase, 24 h; series mostly up to 70.3 µM
Description: U.S. Tox21 Program National Center for Advancing Translational Sciences [NCATS] NIH Chemical Genomics Center [NCGC] U.S. Environmental Protection Agency [EPA] National Institutes of Environmental Health Sciences [NIEHS] National Toxicology Program [NTP] U.S. Food and Drug Administration [FDA] Tox21 Assay overview: The Aryl hydrocarbon Receptor (AhR), a member of the family of basic helix-loop-helix transcription factors, is crucial to adaptive responses to environmental changes. AhR mediates cellular responses to environmental pollutants such as aromatic hydrocarbons through induction of phase I and II enzymes but also interacts with other nuclear receptor signaling pathways. A cell based HepG2-AhR-luc assay (HG2L7.5c1 cell line, developed by Dr. Michael S. Denison, University of California at Davis, was used to assess the activation of AhR. HepG2 (human hepatocellular carcinoma) cells were stably transfected with an Ah receptor-responsive firefly luciferase reporter gene plasmid containing 20 dioxin responsive elements and luciferase reporter gene. Increased luciferase activity can be used to identify the compounds that induce AhR activation.
Tox21 Assay Protocol Summary: 4000 cells in 5 uL/well were dispensed into white wall/solid bottom 1536-well plates using a Multidrop Combi (Thermo Fisher Scientific Inc., Waltham, MA) dispenser. After the assay plates were incubated at 37C for 5 h, 23 nL of compound or DMSO vehicle was transferred to the assay plates by a pintool station (Kalypsys, San Diego, CA). The plates were incubated at 37C for 24 hr. After 1 ul/well of CellTiter-Fluor reagent (Promega, Madison, WI) was added into the assay plates using a Flying Reagent Dispenser (FRD) (Aurora Discovery, CA), the assay plates were incubated at 37C for 30 min. The fluorescence intensity in the plates was measured using a ViewLux plate reader (PerkinElmer, Shelton, CT), followed by the addition of 4 uL of ONE-Glo Luciferase Assay reagent (Promega) using an FRD (Aurora Discovery). After the assay plates were incubated at room temperature for 30 min, luminescence intensity was measured using a ViewLux plate reader (Perkin Elmer).
Potency is the fitted concentration of half-maximal effect.

Structure (SMILES) | Potency | activation
CCCCn1cc[n+](C)c1.[Cl][Fe-]([Cl])([Cl])[Cl] | inactive | –
ClSC(Cl)(Cl)Cl | inactive | –
Cc1ccc(C)c2ccccc12 | inactive | –
CN(C)C(=S)SSC(=S)N(C)C | inactive | –
CN1[C@@H]2CC[C@H]1CC(O)C2 (stereo not given in full) | inactive | –
Brc1ccc(Oc2ccc(Br)cc2Br)c(Br)c1 | inactive | –
[Cl-].[Cl-].[Cl-].[Yb+3] | inactive | –
CCc1cccc(C)c1N(C(=O)CCl)[C@@H](C)COC | inactive | –
CCC[CH2][Sn]([CH2]CCC)([CH2]CCC)[O][Sn]([CH2]CCC)([CH2]CCC)[CH2]CCC | – | -11.8% [at 8.47 µM]
O.O.O.O.O.O.O=S(=O)([O-])[O-].[Ni+2] | inactive | –
CCC[CH2][Sn]([CH2]CCC)([CH2]CCC)[CH2]CCC | inactive | –
CCC1(CC)C(=O)N=C(O)NC1=O | inactive | –
CC(C)N(C(=O)SC/C(Cl)=C/Cl)C(C)C | inactive | –
CC(=O)[O][Sn]([c]1ccccc1)([c]1ccccc1)[c]1ccccc1 | inactive | –
Nc1nc(N)nc(Cl)n1 | inactive | –
CCCCCON=O | inactive | –
COC(=O)/C=C(\C)OP(=O)(OC)OC | inactive | –
OCC(Br)CBr (stereo not given) | inactive | –
CN=C=O | inactive | –
CC(=O)O.CC(=O)O.CC(=O)O.CC(=O)O.CC(=O)O.CC(=O)O.CC(=O)O.O.O.[Cr].[Cr].[Cr] | inactive | –

Structure (SMILES) | Potency | activation
Fc1ccc(C(OCCN2CCN(CCCc3ccccc3)CC2)c2ccc(F)cc2)cc1 | inactive | –
CNC(=O)O/N=C(\C)C(C)S(C)(=O)=O (stereo not given) | inactive | –
CCCCCCC[CH2][Sn]([Cl])([Cl])[CH2]CCCCCCC | 21.7 µM (active) | –
O=[N+]([O-])c1ccccc1-c1ccccc1 | inactive | –
O=P(Cl)(Cl)Cl | inactive | –
C[N+]1(C)[C@@H]2CC[C@H]1CC(OC(=O)C(CO)c1ccccc1)C2 (stereo not given in full) | inactive | –
c1cc[n+]2c(c1)-c1cccc[n+]1CC2 | inactive | –
CCC(C)c1cccc(C(C)CC)c1O (stereo not given) | inactive | –
CNC(=O)CSP(=O)(OC)OC | inactive | –
CCCCN(CCCC)C(=S)[S-].CCCCN(CCCC)C(=S)[S-].[Ni+2] | inactive | –
C[C@]12C/C(=C/O)C(=O)C[C@@H]1CC[C@@H]1[C@@H]2CC[C@@]2(C)[C@H]1CC[C@]2(C)O | inactive | –
N#CC(C#N)=NNc1cccc(Cl)c1 | inactive | –
CCOP(=O)(Sc1ccccc1)Sc1ccccc1 | inactive | –
CCC[CH2][Sn]([CH2]CCC)([O]C(C)=O)[O]C(C)=O | inactive | –
CN(C)CCc1c[nH]c2ccccc12 | inactive | –
CC(=O)[O-].CC(=O)[O-].O.O.O.[Pb+2] | inactive | –
Nc1c(Cl)c(Cl)c(Cl)c(Cl)c1Cl | 50.5 µM (active) | –
CNC(C)(C)Cc1ccccc1 | inactive | –
BrCCCBr | inactive | –
O=C1C2(Cl)C3(Cl)C4(Cl)C(Cl)(Cl)C5(Cl)C3(Cl)C1(Cl)C5(Cl)C24Cl (stereo not given) | inactive | –
